# Assay results published in PubChem BioAssay AID686979 (National Center for Advancing Translational Sciences (NCATS), 2013).
# About 50,000 (12%) of roughly 420,000 compounds were called active. Where a call stands in place of a potency, no number is given. Inconclusive results (about 26%) are left out. Many of the other results were omitted from the sample, so actives are more common in it than they were. Values without a mark were called inactive. Calls follow the shape of the dose curve; as a rule, active = well fitted inhibition curve with a large enough effect; inconclusive = small, poorly fitted or top-dose-only effect; inactive = flat fitted curve, though single readings scatter.
# Test: qHTS for Inhibitors of human tyrosyl-DNA phosphodiesterase 1 (TDP1): qHTS in cells in presence of CPT; also: nearly all actives have a fitted effect of over 55% in size
# Conditions: chicken DT40 Tdp1-/-;hTDP1 cells + 20 nM CPT, ATP luminescence, 48 h; series mostly up to 46.2 µM
# In short: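 Chicken DT40 Tdp1-/- cells stably complemented with human TDP1 were seeded at 400 cells/well in medium containing 20 nM camptothecin, exposed to pin-transferred compounds, and grown at 37 °C for at least 48 hr. Viability was read as ATP luminescence.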
# Potency is read from the fitted curve at half-maximal effect.
SMILES,Potency,"activity change, negative = growth inhibition"
Cc1cc(C)nc(SCC(=O)N(C)C)n1,inactive,–
CN(CC(=O)Nc1cccc(F)c1)C(=O)C1CSC2(C)CCC(=O)N12 (stereo not drawn),inactive,–
Clc1ccc(-c2csc(-c3ccncc3)n2)cc1,inactive,–
COc1ccc(NC(=O)CN(C)C(=O)c2ccc(COc3ccccc3)o2)cc1,inactive,–
CCSc1ncc(Cl)c(C(=O)Nc2cc(C)ccc2C)n1,inactive,–
CCn1cc2nc(SCc3cccc(F)c3)n(CCc3ccccc3)c(=O)c2n1,16.4 µM (active),–
COc1ccc(NC(=O)COC(=O)Cn2c(C)nc3ccccc32)cc1OC,inactive,–
COc1ccc(O)c(/C=N/N=C/c2cccc([N+](=O)[O-])c2)c1,inactive,–
Cc1nc2c(c(C)nn2-c2ccccc2)c(C)c1CCC(=O)NCCc1ccc(Cl)cc1,inactive,–
Cc1ccc(C(=O)OCC(=O)NC2CCCCCCC2)cc1C,inactive,–
COC(=O)CSc1nnc(-c2cccnc2)o1,inactive,–
COCCCn1cc(CN2CC(N(C)C)CS2(=O)=O)nn1 (stereo not drawn),inactive,–
O=C(NCCCN1CCCC1=O)c1cccc(S(=O)(=O)NCc2ccccc2)c1,inactive,–
Cn1c(=O)c2c(nc(N3CCOCC3)n2CCNC2=NCCC2)n(C)c1=O,inactive,–
CN(C)c1ccc(C(CC(=O)O)C(=O)O)cc1 (stereo not drawn),inactive,–
CN(C)C(=O)N1CCNCC1,inactive,–
CC1=C(C(=O)OCc2ccc(C)cc2)C(c2c(Cl)cccc2Cl)CC(=O)N1 (stereo not drawn),inactive,–
CCN1C(=O)[C@H]2[C@@H](c3ccc(-c4ccc(OC)cc4)cc3)N[C@@](Cc3ccccc3)(C(=O)OC)[C@H]2C1=O,18.4 µM (active),–
Cc1cc(C)c(OCC(=O)N(Cc2cccs2)C2CCS(=O)(=O)C2)c(C)c1 (stereo not drawn),inactive,–
Cc1cc(C)cc(C(=O)NC2C(=O)N3C(C(=O)O)=C(CSc4nnc(C)s4)CSC23)c1 (stereo not drawn),inactive,–
CC(=O)c1cc(-c2ccccc2)n(CC(=O)NC2CCCCC2)c1C,inactive,–
CCOC(=O)N1CCN(Cc2ccc3c(c2)CN(C(=O)c2cccc(-n4cccn4)c2)CCO3)CC1,–,-11.3% [at 9.04 µM]
O=C(Nc1ccccc1)c1ccccc1Br,inactive,–
CSCCC(NS(=O)(=O)c1ccc2c(c1)oc(=O)n2C)C(=O)NCc1ccccc1 (stereo not drawn),inactive,–
CSc1ccc(/C=N\NC(=O)CC(=O)NC(C)C)cc1,inactive,–
O=C(CN1C(=O)NC2(CCCCC2)C1=O)NCCc1c[nH]c2ccccc12,inactive,–
CC[C@@H]1CCCCc2ccccc2[C@@H](C(=O)C[C@H](O)CC(C)=O)OC1=O,inactive,–

SMILES,Potency,"activity change, negative = growth inhibition"
O=C1CC2(CCCC2)C(=O)N1CN1CCN(S(=O)(=O)c2ccc(F)cc2F)CC1,inactive,–
COc1ccccc1C(=O)N[C@@H]1c2ccccc2C2(CCN(C(=O)c3csnn3)CC2)[C@H]1OC,–,-8.07% [at 9.04 µM]
O=C(c1ccccc1)c1ccc2nc(N3CCCCC3)c3nncn3c2c1,23.1 µM (active),–
CN(CCOc1ccccc1)C(=O)c1cc(-c2ccco2)nc2ccccc12,18.4 µM (active),–
O=C(Nc1nnc(C2CC2)s1)C1=NN(C2CCS(=O)(=O)C2)C(=O)CC1 (stereo not drawn),inactive,–
NC(=O)C1CCN(C(=O)c2cc(S(=O)(=O)N3CCN(c4ccccc4)CC3)ccc2Cl)CC1,10.3 µM (active),–
CCCc1cc(=O)n2[nH]c(C)c(-c3ccc(Cl)cc3)c2n1,20.6 µM (active),–
O=C(/C=C/c1ccccc1[N+](=O)[O-])OC1CCCCC1=O (stereo not drawn),inactive,–
COc1ccc(/C(O)=C2\C(=O)C(=O)N(Cc3ccco3)C2c2ccc(OC)cc2OC)cc1 (stereo not drawn),29.1 µM (active),–
O=S(=O)(NCC(c1ccco1)N1CCOCC1)c1cc(F)ccc1F (stereo not drawn),inactive,–
O=C(Nc1ccn(Cc2ccccc2)n1)c1cccc(F)c1,inactive,–
CCCc1nnc(NC(=O)CCC(=O)NC2CC2)s1,inactive,–
CCc1ccccc1NC(=O)c1ccc(F)c(S(=O)(=O)NC2CCCCCC2)c1,inactive,–
CC1CCCN(Cc2nc3c(c(=O)n(C)c(=O)n3C)n2CC(=O)c2ccccc2)C1 (stereo not drawn),23.1 µM (active),–
C#CCOCCOCCOCCNc1nc(N2CCOCC2)nc(N2CCN(C(=O)[C@H](Cc3ccc(O)cc3)n3cc(CCO)nn3)CC2)n1,inactive,–
Cc1ccc(S(=O)(=O)N2CCN(C(=O)COC(=O)c3c(C)noc3C)CC2)c(C)c1,inactive,–
CCn1c(SCC(=O)Nc2nccs2)nnc1-c1ccco1,inactive,–
COCCCn1c(=O)/c(=C/c2ccccc2OC(C)C)s/c1=C(\C#N)C(=O)Nc1ccc(C(=O)O)cc1,20.6 µM (active),–
N/C(=N\OC(=O)Nc1ccc(Cl)c(Cl)c1)c1ncc(C(F)(F)F)cc1Cl,inactive,–
CCn1c(SCC(=O)NNC(=O)c2ccc(OC)cc2)nnc1C(C)C,inactive,–
Cc1ccc(NC(=O)C(C)OC(=O)C2CC3CCCC(C2)C3=O)cc1S(=O)(=O)N1CCOCC1 (stereo not drawn),inactive,–
CC(=O)N(CC(O)CO)c1c(I)c(C(=O)NCC(O)CO)c(I)c(C(=O)NCC(O)CO)c1I (stereo not drawn),inactive,–
Cc1ccc(S(=O)(=O)N2CCOCC2)cc1C(=O)Nc1ccccc1N1CCCC1,inactive,–
CSC1=NCCN1C(=O)Cc1cccc2ccccc12,inactive,–
Cc1cc(C)cc(NC(=O)CSc2oc(-c3ccccc3)nc2S(=O)(=O)c2ccc(Cl)cc2)c1,5.17 µM (active),–
CCCn1c(C(O)c2ccc(OCC)cc2)nc2ccccc21 (stereo not drawn),20.6 µM (active),–
